We go through 19 compounds from PubChem BioAssay (NCATS).

The test system of one assay is MKL-1. In words: qHTS assay to identify novel small-molecules to repurpose for Merkel cell carcinoma treatment (AID 1296009). Also: nearly all actives have a fitted effect of over 60% in size. Also: potency is read from the fitted curve at half-maximal effect. As to conditions: MCC and control cell lines, CellTiter-Glo viability, 72 h; series mostly up to 46 µM. In a few lines:
(§1)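 Cell viability measured by CellTiter-Glo following 72 hr compound treatment at 37 degree celsius, with NPC and MIPE libraries tested in 8- and 11-point concentration series.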

For a further assay, the system named is MKL-2. Described as above. The settings on record: MCC and control cell lines, CellTiter-Glo viability, 72 h; series mostly up to 46 µM. A digest of the protocol:
as §1
(In general: In ATP-based viability assays light output follows the ATP content of the culture.)

The subject of another assay is UISO. Described as above. The settings on record: MCC and control cell lines, CellTiter-Glo viability, 72 h; series mostly up to 46 µM. A digest of the protocol: as §1
The subject of another assay is WaGa. The assay is described as above. As to conditions: MCC and control cell lines, CellTiter-Glo viability, 72 h; series mostly up to 46 µM. In a few lines: as §1
Another assay deals with NIH3T3. The description is as above. As to conditions: MCC and control cell lines, CellTiter-Glo viability, 72 h; at 44.8 µM (top of the series) unless noted. In a few lines: as §1
Another assay has as its system C33A. The experiment in a line: Primary qHTS to identify gynecologic anti-cancer compounds using libraries of approved drugs and bioactive compounds (AID 1345084). Also: nearly all actives have a fitted effect of over 55% in size. Also: potency is read from the fitted curve at half-maximal effect. As to conditions: Gynecologic cancer cell panel viability, ATPlite luminescence, 48 h; series mostly up to 57.5 µM. In a few lines:
(§2)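 In this quantitative HTS, cell killing is estimated from loss of ATP-dependent luciferase light. Cells see five compound concentrations over a 48 h exposure.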
A general note: Quantitative high-throughput screening tests each substance at several concentrations.

In a further assay the test system is CAOV3. The description is as above. As to conditions: Gynecologic cancer cell panel viability, ATPlite luminescence, 48 h; series mostly up to 57.5 µM. A digest of the protocol:
as §2

Another assay concerns CASKI. Described as above. The settings on record: Gynecologic cancer cell panel viability, ATPlite luminescence, 48 h; series mostly up to 57.5 µM. A digest of the protocol: as §2
Another assay concerns Es-2. Described as above. As to conditions: Gynecologic cancer cell panel viability, ATPlite luminescence, 48 h; series mostly up to 57.5 µM. A digest of the protocol: as §2
In another assay the test system is HeLa. The assay is described as above. The settings on record: Gynecologic cancer cell panel viability, ATPlite luminescence, 48 h; series mostly up to 57.5 µM. A digest of the protocol:
as §2

The test system of another assay is Hek293T. The description is as above. The settings on record: Gynecologic cancer cell panel viability, ATPlite luminescence, 48 h, control line for the selectivity index; series mostly up to 57.5 µM. A digest of the protocol: as §2
For a further assay, the system named is JEG-3. The assay is described as above. The settings on record: Gynecologic cancer cell panel viability, ATPlite luminescence, 48 h; series mostly up to 57.5 µM. In a few lines:
as §2

The subject of another assay is OV90. The description is as above. The settings on record: Gynecologic cancer cell panel viability, ATPlite luminescence, 48 h; series mostly up to 57.5 µM. In a few lines: as §2
Another assay relates to PA-1. The assay is described as above. As to conditions: Gynecologic cancer cell panel viability, ATPlite luminescence, 48 h; series mostly up to 57.5 µM. In a few lines:
as §2

Another assay deals with SKOV3. The assay is described as above. The settings on record: Gynecologic cancer cell panel viability, ATPlite luminescence, 48 h; series mostly up to 57.5 µM. A digest of the protocol: as §2
The subject of the next assay is Tov-21-G. The assay is described as above. The settings on record: Gynecologic cancer cell panel viability, ATPlite luminescence, 48 h; series mostly up to 57.5 µM. In a few lines: as §2
In another assay the test system is Tov112D. The description is as above. The settings on record: Gynecologic cancer cell panel viability, ATPlite luminescence, 48 h; series mostly up to 57.5 µM. A digest of the protocol:
as §2

Assay [1] is described as follows: Drug repurposing screens with cells derived from glioblastoma tumor samples (AID 1345199). Also: nearly all actives have a fitted effect of over 40% in size. The settings on record: GBM patient neurospheres viability, ATP luminescence, 48 h. In a few lines: (§3)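 Primary testing used CD133+ neurospheres from four GBM patients, seven concentrations, 48 h exposure and ATP-based viability; confirmation added three slower-growing patient lines.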

The subject of another assay is astro. Described as above. The settings on record: viability, ATP luminescence, 48 h; series mostly up to 45.9 µM. In a few lines: as §3
The nature of assay [2]: qHTS assay to identify inhibitors of the type 1 interferon - major histocompatibility complex class I in skeletal muscle: Counter screen cell viability and HiBit confirmation (AID 1347412). Also: nearly all actives have a fitted effect of over 60% in size. Also: potency is read from the fitted curve at half-maximal effect. As to conditions: iHSKM muscle cells + IFN-b, HiBiT or CellTiter-Glo, 24 h. In a few lines: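 Duplicate plates, pinned identically: one read for HiBiT-tagged endogenous HLA-B luminescence, the other for ATP-content viability via CellTiter Glo. Cells were genome-engineered human myoblasts given 4 ng/ml IFN-b; compounds 12-pt, 1:3 from 46 uM final; 24 hr exposure.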

Results filed as inconclusive are left out. A number with no mark means an inactive call. The source made the active and inactive calls. Calls follow the shape of the dose curve; as a rule, active = well fitted curve in the direction sought with a large enough effect; inconclusive = small, poorly fitted or top-dose-only effect, or another doubt; inactive = no such curve, though single readings can be large; an effect the other way counts as inactive or inconclusive.
% is scaled to controls: 0 for no effect and ±100 for the full control effect.

For the compound `Cc1[nH]c2ccccc2c1CCNCc1ccc(C=CC(=O)NO)cc1`, the Potency was 0.332 µM (active) with MKL-1, 0.0469 µM (active) in the assay on MKL-2, 0.526 µM (active) in the assay with UISO and 0.059 µM (active) in the assay with WaGa.
Turning to `CCC1=C[C@@H]2CN(C1)Cc1c([nH]c3ccccc13)[C@@](C(=O)OC)(c1cc3c(cc1OC)N(C)[C@@H]1[C@@](O)(C(=O)OC)[C@H](OC(C)=O)[C@]4(CC)C=CCN5CC[C@]31[C@@H]54)C2`, the Potency in the assay on MKL-1 was 0.0118 µM (active).
For the compound `O=C1CCC[C@@H]2[C@H]3CCC[N+]4([O-])CCC[C@@H](CN12)[C@@H]34` (some centres undefined), the Potency result in the assay with MKL-1, in the assay on MKL-2, in the assay on UISO, with WaGa, in the assay on C33A and in the assay with CAOV3 was “inactive” throughout. For the same compound, the Potency result with CASKI, in the assay with Es-2, in the assay with HeLa, with Hek293T, in the assay on JEG-3 and in the assay with OV90 was “inactive” each time. Further, the Potency entry with PA-1, with SKOV3, in the assay with Tov-21-G and with Tov112D was “inactive” in each case. In the assay on NIH3T3, the compound was called inactive.
Regarding `COc1ccc(CC2SC(=O)NC2=O)cc1C(=O)NCc1ccc(C(F)(F)F)cc1` (centres undefined), the Potency result in the assay with MKL-1, with MKL-2, in the assay on UISO and with WaGa was “inactive” throughout.
In the case of `C[C@H]1C[C@@H]2[C@@H]([C@@H](O)C[C@@]3(C)[C@H]2CC[C@]3(O)C(=O)CO)[C@@]2(C)C=CC(=O)C=C12`, the Potency result in the assay on MKL-1, with MKL-2, in the assay on UISO, with WaGa and in the assay on astro was “inactive” in each case. For the same compound, in the assay on NIH3T3, the compound was called inactive. For the same compound, the activity, negative = cell killing was -10.7% in assay [1] (at 20 µM (top of the series), tumour line C); -18.9% in assay [1] (at 21.2 µM (top of the series), tumour line B); -26.6% in [1] (at 21.2 µM (top of the series), tumour line D); -9.28% in assay [1] (at 21.3 µM (top of the series), tumour line A).
For the compound `CN(C)CC=CC(=O)Nc1cc2c(Nc3ccc(F)c(Cl)c3)ncnc2cc1O[C@H]1CCOC1`, the Potency in the assay with MKL-1 was 14.8 µM (active); with MKL-2, 5.26 µM (active); with UISO it was 14.8 µM (active); in the assay on WaGa, 14.8 µM (active).
On to `CCCn1c(=O)c2[nH]c(-c3cnn(Cc4cccc(C(F)(F)F)c4)c3)nc2n(CC)c1=O`, for which the Potency result in the assay with MKL-1, with MKL-2, in the assay with UISO, with WaGa, in the assay with C33A and in the assay on CAOV3 was “inactive” each time. The Potency entry in the assay with CASKI, in the assay with Es-2, in the assay on HeLa, in the assay on Hek293T, in the assay with JEG-3 and in the assay with OV90 was “inactive” each time. Besides, the Potency entry in the assay on PA-1, in the assay with SKOV3, in the assay on Tov-21-G and in the assay on Tov112D was “inactive” throughout. Moreover, the call in the assay on NIH3T3 was inactive.
On to `Cc1cn2cc(C(=O)N(C)CCO)cc(N[C@@H]3CCOc4cccc(C)c43)c2n1`, for which the Potency entry in the assay with MKL-1, with MKL-2, in the assay with WaGa, in the assay on C33A, with CAOV3 and with CASKI was “inactive” in each case. Moreover, the Potency entry with Es-2, in the assay on HeLa, in the assay on Hek293T, in the assay with JEG-3, in the assay with OV90 and in the assay on SKOV3 was “inactive” each time. Besides, the Potency result in the assay with Tov-21-G and with Tov112D was “inactive” throughout. Moreover, the result in the assay on NIH3T3 was inactive.
For `Cc1cnc(-c2cnc(NCCNc3ccc(C#N)cn3)nc2-c2ccc(Cl)cc2Cl)[nH]1`, the Potency entry with MKL-1, in the assay with MKL-2, in the assay on WaGa, with CAOV3, with CASKI and in the assay with Es-2 was “inactive” throughout. Also, the Potency result in the assay on Hek293T, in the assay with PA-1, in the assay with SKOV3, in the assay on Tov-21-G and in the assay on Tov112D was “inactive” each time. In addition, the call with NIH3T3 was inactive.
As for `O=C(O)c1ccc2c(c1)nc(Nc1cccc(Cl)c1)c1ccncc12`, the Potency result with MKL-1 and in the assay with JEG-3 was “inactive” each time. For the same compound, the Potency in the assay with MKL-2 is 5.26 µM (active); in the assay with UISO, 4.18 µM (active); with CASKI it was 35.5 µM (active); in the assay with Tov-21-G, 22.4 µM (active). In the assay on NIH3T3, the outcome was inactive.
Turning to `Nc1nc(-c2nn(Cc3ccccc3F)c3ncccc23)nc(N)c1N1CCOCC1`, the Potency entry with MKL-1, with MKL-2, with UISO and with WaGa was “inactive” each time.
Consider `Cn1c(CNc2ccc(C(=N)N)cc2)nc2cc(C(=O)N(CCC(=O)O)c3ccccn3)ccc21`, for which the Potency result in the assay on MKL-1, in the assay with MKL-2, in the assay on UISO, with WaGa, with C33A and in the assay with CAOV3 was “inactive” in each case. Also, the Potency result in the assay on CASKI, with Es-2, in the assay on HeLa, with Hek293T, with JEG-3 and in the assay with OV90 was “inactive” throughout. Also, the Potency entry in the assay with PA-1, in the assay with SKOV3, in the assay with Tov-21-G and in the assay on Tov112D was “inactive” each time. The outcome in the assay with NIH3T3 was “inactive [at 17.4 µM]”.
For the compound `CC1(C)OC2=C(C(=O)c3ccccc3C2=O)[C@H](NCc2ccccc2)[C@H]1O`, the Potency with MKL-1 was 3.32 µM (active).
As for `CC(C)(C)c1cc(NC(=O)Nc2ccc(-c3cn4c(n3)sc3cc(OCCN5CCOCC5)ccc34)cc2)no1`, the Potency entry with MKL-1, with MKL-2, in the assay on UISO, in the assay with WaGa, in the assay with C33A and in the assay with CASKI was “inactive” in each case. Moreover, the Potency result in the assay on Es-2, in the assay with HeLa, in the assay with Hek293T, in the assay with JEG-3, with OV90 and in the assay on PA-1 was “inactive” throughout. Besides, the Potency result in the assay on SKOV3, with Tov-21-G and in the assay on Tov112D was “inactive” each time. In addition, the result in the assay with NIH3T3 was inactive.
With `Nc1nc(NCCNc2ncc(-n3ccnc3)c(-c3ccc(Cl)cc3Cl)n2)ccc1[N+](=O)[O-]`, the Potency result in the assay with MKL-1, in the assay on MKL-2, in the assay on UISO, in the assay with WaGa, in the assay with CAOV3 and in the assay on CASKI was “inactive” each time. In addition, the Potency entry in the assay on Es-2, with Hek293T, in the assay with OV90, with PA-1, in the assay on SKOV3 and in the assay on Tov-21-G was “inactive” in each case. For the same compound, the Potency result in the assay with Tov112D was “inactive”. Also, the result in the assay with NIH3T3 was inactive. Moreover, the Potency in assay [2] (HiBiT) was 15.7 µM (active). Besides, the activity change, negative = inhibition in assay [2] (Viability, at 45.9 µM (top of the series)) was -15.1%.
Turning to `O=C(C=Cc1c(C(=O)O)[nH]c2cc(Cl)cc(Cl)c12)Nc1ccccc1`, the Potency result in the assay on MKL-1, with MKL-2, in the assay on UISO and in the assay with WaGa was “inactive” each time.
For the compound `C=C1C(=CC=C2CCCC3(C)[C@@H]([C@H](C)C=CC=CC(O)(CC)CC)CC[C@@H]23)C[C@@H](O)C[C@@H]1O` (some centres undefined), the Potency entry in the assay with MKL-1 and in the assay with UISO was “inactive” in each case. Further, the Potency was 14.8 µM (active) with MKL-2 and 11.8 µM (active) with WaGa.
`CN1CCN(c2ccc3nc(-c4c(N)c5c(F)cccc5[nH]c4=O)[nH]c3c2)CC1`: the Potency in the assay on MKL-1 was 8.33 µM (active).
`CN(C)c1nc(Cc2ccc(NC(=O)c3ccc4ccccc4c3)cc2)nc(Cl)c1CC(=O)O`: the Potency entry in the assay on MKL-1, in the assay on MKL-2, with UISO, with WaGa, in the assay on C33A and in the assay on CAOV3 was “inactive” each time. The Potency result in the assay on CASKI, in the assay on Es-2, with HeLa, in the assay with Hek293T, with JEG-3 and with OV90 was “inactive” each time. Further, the Potency entry with PA-1, in the assay on Tov-21-G and in the assay with Tov112D was “inactive” each time.
